# Laboratory results taken from PubChem BioAssay AID1347383 (Zoeller Lab, School of Medicine, Boston University, 2020).
# Calls of active or inactive are those of the source.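 The calls were made as follows: active = cell survival after UV exposure 2 SD above solvent-only control wells at 10 µM, confirmed on one or two repeats; inactive = the rest.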
# Experiment: cell survival after pyrene fatty acid photosensitization – ZR-82 cells, Analyticon library, screen 2, phospholipid biosynthesis inhibitor project, primary screen (AID 1347383);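 also: survival reflects blocked phospholipid synthesis cutting uptake of the phototoxic fatty acid; compound and fatty acid exposure 3 h then viability read next day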
# Details: ZR-82 CHO cells, pyrene-fatty acid UV killing, CellTiter Blue, at 10 µM; peroxisome-deficient CHO-K1 variant, with DGAT-1, DGAT-2 and ACAT inhibitors unless noted
row,SMILES,outcome
1,CCCCCCCCCCCCCCCc1cccc(O)c1O,inactive
2,CCC1C2CC3C4N(C)c5ccccc5C45CC(C2C5O)N3C1O (stereo not drawn),inactive [setting not given]
3,COc1ccc(/C=C/c2cc(O)cc(O)c2)cc1,inactive [setting not given]
4,COc1cc(C2c3cc4c(c(O)c3CC3COC(=O)C32)OCO4)cc(OC)c1O (stereo not drawn),inactive [setting not given]
5,COc1ccc(CC2C(=O)OCC2Cc2ccc3c(c2)OCO3)cc1OC (stereo not drawn),inactive
6,COC1CC(O[C@H]2CC[C@]3(C)C4CC[C@]5(C)[C@@H](C6=CC(=O)OC6)CC[C@]5(O)[C@@H]4CC[C@]3(O)C2)OC(C)C1O (stereo partly drawn),inactive
7,C/C=C1/CN2C3CC1C(CO)C2Cc1c3[nH]c2ccccc12 (stereo not drawn),inactive
8,C[C@@]1(CO)[C@H](O)CC[C@@]2(C)[C@H]1CC[C@H]1C[C@@H]3C[C@@]12CC[C@]3(O)CO,inactive [setting not given]
9,CO[C@H]1C[C@H](O[C@H]2CC[C@]3(CO)[C@H]4CC[C@]5(C)[C@@H](C6=CC(=O)OC6)CC[C@]5(O)[C@@H]4CC[C@]3(O)C2)O[C@H](C)[C@H]1O,inactive
10,Oc1cc(O)cc(/C=C/c2ccc(O)cc2O)c1,inactive
11,CC1=CC2/C=C(\C)CCC(O)C(O)/C=C/C(=O)C23C(=O)NC(CC(C)C)C3C1C (stereo not drawn),inactive
12,C=CCc1cc(OC)c2c(c1)OCO2,inactive [setting not given]
13,C=C(C)[C@H]1CCC(C)=C[C@@H]1c1c(O)cc(CCCCC)cc1O,inactive
14,COc1cc2c(cc1OC)[C@@]13CCN4CC5=CCO[C@H]6CC(=O)N2[C@H]1[C@H]6[C@H]5C[C@H]43,inactive [setting not given]
15,C=C1C(=O)CC2OC2(C)CC2OC(=O)C(=C)C2C(O)C1OC(=O)/C(C)=C\C (stereo not drawn),inactive
16,CO[C@H]1[C@H](O)[C@H](O[C@H]2CC[C@]3(C)C4CC[C@]5(C)[C@H](C6=CC(=O)OC6)CC[C@]5(O)C4CC[C@@H]3C2)O[C@@H](C)[C@@H]1O (stereo partly drawn),inactive
17,C=C[C@H]1CN2CC[C@H]1C[C@@H]2[C@@H](O)c1ccnc2ccccc12,inactive
18,CC#CC#Cc1ccc(C#CC(O)COC(C)=O)s1 (stereo not drawn),inactive
19,CC[C@H]1CN2CC[C@H]1C[C@H]2[C@H](O)c1ccnc2ccc(OC)cc12,inactive
20,CC(C)=CCOc1c2occc2cc2ccc(=O)oc12,inactive [setting not given]
21,CC1(C)C=C2C(=O)C(C)(C)C(=O)C(C)(C)C2(O)OO1 (stereo not drawn),inactive
22,CC(C)[C@@H](C)/C=C/[C@@H](C)[C@H]1CC[C@@H]2[C@]1(C)CCC1[C@]23C=C[C@]2(C[C@@H](O)CC[C@]12C)OO3 (stereo partly drawn),inactive
23,CO[C@H]1[C@H](O)[C@H](O[C@H]2CC[C@]3(C=O)C4CC[C@]5(C)[C@H](C6=CC(=O)OC6)CC[C@]5(O)C4CC[C@@H]3C2)O[C@@H](C)[C@@H]1O (stereo partly drawn),inactive
24,CC1CC(C)C(=O)C(C(O)CC2CC(=O)NC(=O)C2)C1 (stereo not drawn),inactive
25,CCC1CC2CN3CCc4c([nH]c5ccccc45)C(C(=O)OC)(C2)C13 (stereo not drawn),inactive
26,CC(=O)NCCc1c[nH]c2ccccc12,inactive [setting not given]
27,C[C@]12CC[C@@H](O[C@@H]3O[C@H](CO)[C@@H](O)[C@H](O)[C@H]3O)C[C@@]1(O)CCC1C2CC[C@]2(C)[C@@H](C3=CC(=O)OC3)CC[C@]12O (stereo partly drawn),inactive
28,C=CC1C[N+]2([O-])CCC1CC2C(O)c1ccnc2ccc(OC)cc12 (stereo not drawn),inactive
